The campaign covered roughly 420,000 compounds. About 64,000 (15%) were called active. Another 27% or so got no clear call; they are omitted. The call rests on the fitted dose curve; in most records, active means well fitted inhibition curve with a large enough effect; inconclusive means small, poorly fitted or top-dose-only effect; inactive means flat fitted curve, though single readings scatter. A selection follows. A call without a number means that no potency is given here.
Assay: qHTS for Inhibitors of human tyrosyl-DNA phosphodiesterase 1 (TDP1): qHTS in cells in absence of CPT; further: nearly all actives have a fitted effect of over 55% in size
Conditions: DT40 Tdp1-/- hTDP1 cells, no CPT, ATP luminescence, 48 h; activity change, negative = growth inhibition: at 46.2 µM (top of the series)
Outline: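 Growth of hTDP1-complemented DT40 Tdp1-knockout cells is measured by ATP luminescence after at least 48 hr compound exposure at 37 °C, with DMSO substituting for the 20 nM CPT used in the parallel screen.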
Potency means the concentration at half of the fitted maximal effect.

| SMILES | Potency |
| --- | --- |
| CC(C)N=C1CCCC1C(=S)SSC(=S)C1CCCC1=NC(C)C (configuration not stated) | 0.164 µM (active) |
| Cc1ccc(CN2CCC(CNC(=O)c3cnn(-c4ccccc4Cl)c3C3CCN(C(=O)OC(C)(C)C)CC3)CC2)cc1 | 4.61 µM (active) |
| COc1ncc2nc(-c3ccc(Cl)cc3)c(=O)n(-c3ccccc3)c2n1 | inactive |
| CC(C)(C)n1nnnc1C(c1ccccc1F)N1CCN(C(=O)c2ccco2)CC1 (configuration not stated) | inactive |
| O=C(NC1CCCC1)C1c2ccccc2OCC(=O)N1CC(F)(F)F (configuration not stated) | inactive |
| CCC(=O)Nc1ccc2nc(SCC(=O)N3CCc4ccccc43)sc2c1 | 10.3 µM (active) |
| NS(=O)(=O)c1ccc2nc(NC(=O)C3=COCCO3)sc2c1 | inactive |
| Cc1ccc(CN2C(=O)N/C(=C/c3cc(C)n(-c4ccccn4)c3C)C2=O)cc1 | 23.1 µM (active) |
| Cc1c(CCC(=O)O)c(=O)oc2cc3occ(-c4ccccc4)c3cc12 | inactive |
| O=C1C(=O)N(CCN2CCOCC2)C(c2ccccn2)/C1=C(/O)c1ccc(Cl)cc1 (configuration not stated) | inactive |
| O=C(c1cc(-c2ccccc2O)on1)N1CCCC1 | inactive |
| Cc1nc2ccccn2c(=O)c1NC(=O)c1c(F)cccc1F | inactive |
| Cc1cccc(N2CCN(C(=O)COCc3cc(-c4ccc5c(c4)OCO5)on3)CC2)c1C | inactive |
| CC(C)c1nnc(NC(=O)C2CCCN2S(=O)(=O)c2ccc(Cl)cc2)s1 (configuration not stated) | inactive |
| Cc1ccc(CN2CCCn3nc(C(=O)NCc4ccccc4Cl)cc3C2=O)cc1 | 25.9 µM (active) |
| O=C(CN1CCCCC1)NC(=O)Nc1ccccc1F | inactive |
| C[C@@H]1CC2=C(C(=O)OC(C)(C)O2)[C@@H](C2CC2)O1 | inactive |
| COc1ccc(Cc2nc3ccc(C(=O)NCc4ccccc4Cl)cc3o2)cc1 | 16.4 µM (active) |
| COc1ccc(C)cc1NC(=O)CSc1nnc(CC(=O)Nc2ccccc2F)n1C | inactive |
| CS(=O)(=O)N(CC(=O)N1CCOCC1)c1ccc2c3c(cccc13)CC2 | inactive |
| CN(CC(=O)NCCc1ccccc1)S(=O)(=O)c1cnc[nH]1 | inactive |
| CCn1c(C)c(C)c2cc(C(=O)NCCc3cc(OC)ccc3OC)ccc21 | 14.6 µM (active) |
| CCOc1cc(N2CCOCC2)c(OCC)cc1NC(=O)COc1cccc2cccnc12 | 10.3 µM (active) |
| COc1ccc(C(=O)Nc2c(N)nc(SCC(=O)Nc3ccc(C(C)=O)cc3)[nH]c2=O)cc1 | inactive |
| O=C(O)C1CCN1C1CCCCC1 (configuration not stated) | inactive |
| OC[C@H]1O[C@@H](c2nc(-c3nc(-c4ccc(F)cc4)no3)cs2)[C@H](O)[C@@H](O)[C@H]1O | inactive |

| SMILES | Potency |
| --- | --- |
| C[C@H](CO)N1C[C@H](C)[C@@H](CN(C)C(=O)c2cccc(F)c2)Oc2cc(-c3cncnc3)ccc2S1(=O)=O | inactive |
| CCOC(=O)N1CCN(C(=O)c2ccc3c(c2)N(Cc2ccc(C)cc2)CCS3)CC1 | 23.1 µM (active) |
| COc1ccc2oc(C(=O)NCc3ccco3)c(C)c2c1 | inactive |
| Cc1ccc(-c2noc(CNC(=O)c3ccoc3C)n2)cc1 | inactive |
| CCN(C(=O)COC(=O)C1CCN(S(=O)(=O)c2ccc(C)c(C)c2)CC1)C1CCS(=O)(=O)C1 (configuration not stated) | inactive |
| COC(=O)c1c(NC(=O)c2cc(=O)c3c(C)cc(C)cc3o2)sc2c1CCCC2 | inactive |
| O=C(COC(=O)c1ccccn1)Nc1cccc2ccccc12 | inactive |
| COc1ccc(-c2[nH]ncc2CN(C)Cc2c(C)n[nH]c2C)c(OC)c1 | inactive |
| O=C(CSc1ncn[nH]1)Nc1nsc(-c2ccccc2)n1 | inactive |
| Cc1cc(NC(=O)COC(=O)c2ccc(F)c(S(=O)(=O)N3CCOCC3)c2)no1 | inactive |
| CCN1CCN(C(=O)N[C@@H](C(=O)N[C@@H]2C(=O)N3C(C(=O)O)=C(CSc4nnnn4C)CS[C@H]23)c2ccc(O)cc2)C(=O)C1=O | inactive |
| COCCNC(=O)C1C(=O)Nc2ccccc2C(=O)N1c1ccc2c(c1)OCCO2 (configuration not stated) | inactive |
| O=C(CN1CCOc2ccccc21)N1CCC(Cc2ccccc2)CC1 | 11.6 µM (active) |
| COc1ccc2c(Cl)c(-c3nnco3)sc2c1 | inactive |
| Cc1nn(CC(=O)Nc2ccc(F)cc2)c(=O)c2ccccc12 | inactive |
| COc1ccc(S(=O)(=O)Nc2ccc(F)cc2)c(C)c1C | inactive |
| COc1ccc(C)cc1NC(=S)N1CCOCC1 | inactive |
| O=C(CNS(=O)(=O)c1ccc2ccccc2c1)Nc1ccc(F)c(F)c1F | inactive |
| COc1cc(NC(=O)CSc2nc3nc(C)c(Cc4ccc(C)cc4)c(C)n3n2)cc(OC)c1OC | 10.3 µM (active) |
| Cc1cccn2cc(-c3cccc(S(=O)(=O)N4CCCCC4)c3)nc12 | inactive |
| Cc1ccc(Sc2ccc(NC(=O)c3ccc(F)cc3)cc2C#N)cc1 | 11.6 µM (active) |
| O=C(OCC(=O)N1CCN(C(=O)c2ccco2)CC1)c1cccc(O)c1 | inactive |
| CN(CCc1cn[nH]c1)C(=O)CC1C(=O)NCCN1Cc1cccc(Oc2ccccc2)c1 (configuration not stated) | inactive |
| O=C1CSc2ccc(C(=O)NCc3ccccn3)cc2N1 | inactive |
| CCOC(=O)CN(Cc1ccc(OC)c(OC)c1)S(=O)(=O)c1ccc(OC)cc1 | inactive |
| Cc1ccc(NC(=O)CCNC(=O)c2ccc([N+](=O)[O-])cc2)cc1S(=O)(=O)N1CCOCC1 | inactive |
